Most compounds without a hit are left out; they make up all but 1.3% or so of the library.
EPAC2 agonist = qHTS for Agonist of cAMP-regulated guanine nucleotide exchange factor 4 (EPAC2): primary screen; EPAC2 activation, biochemical qHTS; response scale: 100% = 6.5 mM cAMP response; Potency, µM (top dose mostly 154 µM), usual class: activators; 360,000 tested, 0.079% active; AID 720711, 2013; further: nearly all actives have a fitted effect of over 50% in size
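EPAC2 (100 nM) mixed with Rap1B loaded with BODIPY-GDP (250 nM) plus 50 uM unlabeled GDP; compounds pinned in, 5 min RT, then read every 5 min for 30 min (ex 480, em 540 nm). Normalized to cAMP control.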
EPAC1 antagonist = qHTS for Antagonist of cAMP-regulated guanine nucleotide exchange factor 3 (EPAC1): primary screen; AID 720709, 2013; Potency, µM (titrated, usually from 115 µM), actives largely listed as inhibitors; EPAC1 GEF assay, Rap1b-BODIPY-GDP exchange fluorescence; 360,000 tested, 0.14% active; further: nearly all actives have a fitted effect of over 50% in size
Target sequence (O95398 whole entry, looked up): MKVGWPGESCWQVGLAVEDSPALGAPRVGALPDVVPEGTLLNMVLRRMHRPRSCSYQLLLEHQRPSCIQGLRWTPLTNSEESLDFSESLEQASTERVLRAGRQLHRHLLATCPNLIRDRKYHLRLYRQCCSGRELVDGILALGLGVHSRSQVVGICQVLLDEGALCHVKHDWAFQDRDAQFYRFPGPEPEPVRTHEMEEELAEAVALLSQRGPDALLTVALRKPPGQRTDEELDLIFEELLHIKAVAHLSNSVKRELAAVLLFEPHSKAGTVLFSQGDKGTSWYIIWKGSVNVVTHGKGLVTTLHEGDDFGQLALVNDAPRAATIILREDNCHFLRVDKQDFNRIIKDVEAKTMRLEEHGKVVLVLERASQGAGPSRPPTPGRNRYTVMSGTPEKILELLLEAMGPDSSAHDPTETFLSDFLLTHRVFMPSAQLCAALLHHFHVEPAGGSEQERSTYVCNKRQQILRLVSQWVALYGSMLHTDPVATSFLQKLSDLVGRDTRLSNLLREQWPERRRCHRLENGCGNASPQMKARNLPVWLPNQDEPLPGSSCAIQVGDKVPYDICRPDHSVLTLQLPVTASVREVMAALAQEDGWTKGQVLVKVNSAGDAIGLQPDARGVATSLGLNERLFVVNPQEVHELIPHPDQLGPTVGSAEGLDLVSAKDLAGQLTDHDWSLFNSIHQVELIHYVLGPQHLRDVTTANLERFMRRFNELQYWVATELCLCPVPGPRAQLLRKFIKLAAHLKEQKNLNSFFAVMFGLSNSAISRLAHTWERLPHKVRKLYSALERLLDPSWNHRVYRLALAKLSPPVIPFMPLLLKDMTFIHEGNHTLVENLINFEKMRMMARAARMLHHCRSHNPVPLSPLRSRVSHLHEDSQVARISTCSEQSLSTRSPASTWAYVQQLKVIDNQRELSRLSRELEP
USP1-UAF1 inh = Inhibitors of USP1/UAF1: Primary Screen. Ubiquitin carboxyl-terminal hydrolase 1 (Homo sapiens), O94782. recombinant USP1/UAF1, Ub-Rhodamine cleavage fluorescence. Potency, µM (series often up to 57.1 µM), most hits filed as inhibitors. 390,000 tested, 0.23% active; further: nearly all actives have a fitted effect of over 60% in size
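Step one: compound is pinned into 1nM USP1/UAF1 in HEPES pH 7.8 buffer with TCEP. Step two: 15 min room-temperature incubation. Step three: Ub-Rho (150nM final) starts cleavage, tracked by fluorescence over six one-minute reads.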
EPAC1 agonist = qHTS for Agonist of cAMP-regulated guanine nucleotide exchange factor 3 (EPAC1): primary screen; Rap guanine nucleotide exchange factor 3 (Homo sapiens), O95398; EPAC1 agonist qHTS, biochemical assay; response scale: 100% = response to 6.5 mM cAMP; Potency, µM (series often up to 154 µM), hits mostly activators; 360,000 tested, 0.073% active; AID 720707, 2013; further: nearly all actives have a fitted effect of over 60% in size
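Read-out is the fluorescence drop as BODIPY-GDP leaves Rap1B (480 nm excitation, 540 nm emission), recorded every 5 minutes over 30 minutes. Reactions held 100 nM EPAC1, 250 nM Rap1B–BODIPY-GDP and 50 uM GDP, with 6.5 mM cAMP setting full activation.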
12-LOX inh = Primary qHTS assay for inhibitors of human arachidonate 12S-lipoxygenase (ALOX12): Round 2; Polyunsaturated fatty acid lipoxygenase ALOX12 (Homo sapiens), P18054; purified 12hLO, xylenol orange hydroperoxide absorbance; Potency, µM (series often up to 108 µM), actives largely listed as inhibitors; 580,000 tested, 1.1% active; AID 1671190, 2021
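Purified human 12hLO at 150 nM in 25 mM Hepes, 0.01% Triton X-100, pH 7.0, preincubated 15 min at room temperature with compound. Reaction started with 40 uM arachidonic acid, 30 min at room temperature. Hydroperoxide measured by Fe-xylenol orange, 573/405 nm absorbance ratio.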
EPAC2 antagonist = qHTS for Antagonist of cAMP-regulated guanine nucleotide exchange factor 2 (EPAC2): primary screen; Rap guanine nucleotide exchange factor 4 (Homo sapiens), Q8WZA2; EPAC2 GEF exchange of Rap1B-BODIPY-GDP, fluorescence; Potency, µM (series often up to 114 µM), hits mostly inhibitors; 360,000 tested, 0.18% active; AID 720708, 2013; further: nearly all actives have a fitted effect of over 45% in size
Hits are given with their value; – = inactive; ? = inconclusive; · = no result given; [ ] = dose if it differs, or a comment. The call rests on the fitted dose curve; in most records, active means well fitted curve in the direction sought with a large enough effect; inconclusive means small, poorly fitted or top-dose-only effect, or another doubt; inactive means no such curve, though single readings can be large; an effect the other way counts as inactive or inconclusive.

SMILES | EPAC2 agonist | EPAC1 antagonist | USP1-UAF1 inh | EPAC1 agonist | 12-LOX inh | EPAC2 antagonist
COc1ccc(-c2cnc3c(NC=O)cc(-c4ccoc4)cn23)cc1OC | – | – | · | – | 5µM | –
O=C(/C=C\NCC(=O)c1ccccc1)c1ccc2ccccc2c1 | – | – | – | – | 35µM | –
CCc1ccc(C(=O)NC(=S)Nc2ccc(N3CCOCC3)cc2)cc1 | – | – | – | – | 22µM | –
Cc1ccc(C)n1C1C(=O)N(Cc2ccc(C(F)(F)F)cc2)c2ccc(Cl)cc21 (centres undefined) | · | · | · | · | 10µM | ·
CC(C)CCNc1nc(-c2ccc3[nH]c(=O)[nH]c3c2)cs1 | · | · | · | · | 45µM | ·
CCCC(=O)NC(c1ccc(C)cc1)c1ccc2cccnc2c1O (centres undefined) | – | – | – | – | · | ?
CCCCN(Cc1ccccc1)c1ccc(C(=O)O)cc1NS(=O)(=O)c1ccc(CC(C)C)cc1 | · | · | · | · | 14µM | ·
CN1CCN(C(=O)CN(Cc2ccc(Cl)c(Cl)c2)S(=O)(=O)c2ccccc2)CC1 | · | · | · | · | – | ·
COc1cccc(CNc2ncc(-c3ccc(Br)cc3)n2C)c1 | · | · | – | · | 8.9µM | ·
O=Cc1cccc2c1OCCO2 | · | · | · | · | 7.1µM | ·
COc1ccc(CNc2ncc(-c3ccc(Br)cc3)n2C)cc1OC | – | – | – | – | – | –
CN(C)CCCn1c(=O)c2[nH]cnc2n(C)c1=O | · | · | · | · | – | ·
COc1ccc2c(C)c(CCC(=O)N3CCOCC3)c(=O)oc2c1C | · | · | · | · | – | ·
O=C(O)c1ccccc1-c1ccccc1C(=O)Nc1ccc(-c2nc3cc(Cl)ccc3o2)cc1 | – | ? | – | – | 44.7µM | –
OC1COc2ccccc2OCCOCCOc2ccccc2OC1 | · | · | · | · | – | ·
COc1ccc(-c2cc(NC=O)c3ncc(-c4ccc(OC)c(OC)c4)n3c2)c(OC)c1 | – | – | · | – | 56µM | –
Cc1ccc(OCCN(C)C(=O)c2cc3ccccc3oc2=O)cc1 | · | · | · | · | – | ·
Cc1ccc(NC(=O)C2CCCC2)cc1Cl | – | – | – | – | – | –
Cc1cc(C)cc(NC(=S)Nc2ccc(Cl)c(Cl)c2)c1 | – | – | – | – | 39.8µM | –
CC(C)(C)CNC(=O)c1cccc2c1C(=O)c1ccc(N3CCCC3)cc1S2(=O)=O | – | – | ? | ? | – | –
COc1ncccc1-c1cc(-c2ccc(=O)[nH]c2)c2cncn2c1 | · | · | · | · | – | ·
Cc1ccc(NCCC(=O)c2cc3ccccc3o2)cc1Br | · | · | · | · | 35.5µM | ·
O=C(/C=C/Nc1ccc(F)cc1)C(F)(F)F | · | · | · | · | – | ·
Cc1ccccc1CNC(=O)c1cnc2ccccc2n1 | · | · | · | · | 4.5µM | ·
CC(C)c1ccc(S(=O)(=O)/N=C2\C=C(NS(=O)(=O)c3ccccc3)C(=O)c3ccccc32)cc1 | – | – | ? | – | 35.5µM | ?
SMILES | EPAC2 agonist | EPAC1 antagonist | USP1-UAF1 inh | EPAC1 agonist | 12-LOX inh | EPAC2 antagonist
CCOCCCNC(=O)C1CC(=O)N(CCc2c[nH]c3ccc(C)cc23)C1 (centres undefined) | · | · | · | · | – | ·
C=C(C)C1CC=C(C)/C(=N/NC(=O)COc2ccc(C)cc2)C1 (centres undefined) | – | – | – | – | – | –
O=C(O)c1cc(S(=O)(=O)Nc2cc(Cl)ccc2Oc2ccccc2)ccc1O | – | ? | – | – | ? | 40µM
COc1ccc(OCCn2c3ccccc3n3nc(CCC(=O)O)c(=O)nc23)cc1 | · | · | · | · | – | ·
CCC(C)c1ccc(NC(=S)Nc2ccc(OC)cc2)cc1 (centres undefined) | – | – | – | – | 45µM | –
O=C(CSc1nnc(-c2ccc(F)cc2)n1CC1CCCO1)Nc1ccc(CN2CCCC2)cc1 (centres undefined) | · | · | · | · | – | ·
CC(C)CNC(=O)c1ccc(Cn2cnc3ccccc3c2=O)cc1 | · | · | · | · | – | ·
Cc1ccc(C(=O)NC(Nc2ccccc2Cl)C(=O)c2ccccc2)cc1 (centres undefined) | · | · | · | · | – | ·
O=c1cc(C2=CCOCC2)oc2c(-c3cccc4[nH]ccc34)nccc12 | · | · | · | · | 35µM | ·
COCc1cccc(-c2n[nH]c3c2CC(=O)N(Cc2ccc(OC)cc2)C3)c1 | · | · | · | · | – | ·
S=C1NC2(CCCCC2)NN1c1ccccc1 | – | – | – | – | ? | –
CCN1CCC(N(Cc2ccco2)C(=O)Nc2cc(Cl)ccc2C(=O)OC)CC1 | · | · | · | · | 6.3µM | ·
COc1ccc(C(=O)COc2ccc3c(c2)OCO3)cc1OC | · | · | · | · | 45µM | ·
CCc1c(C)sc(NC(=O)C(F)(F)C(F)(F)C(F)(F)C(F)(F)F)c1C#N | · | · | · | · | 10µM | ·
C/C(=N\NC(=O)c1cccc(N/N=C(\C)c2ccccc2)c1)c1ccccc1 | – | – | – | – | ? | –
COc1ccc(C)cc1NC(=O)NC(c1ccccc1)c1nnc(-c2ccccc2Cl)o1 (centres undefined) | · | · | · | · | – | ·
COc1cccc(CSc2nc3ccncc3n2Cc2cccc(OC)c2)c1 | · | · | · | · | – | ·
COc1ccc(C2=C(O)C(=O)N(CCc3ccccc3)C2c2ccc(C(=O)O)cc2)cc1 (centres undefined) | · | · | · | · | 18µM | ·
S=C1Cc2ccccc2N1 | – | ? | 28µM | – | ? | –
O=C(CSc1ncc(C(F)(F)F)cc1Cl)c1ccc[nH]1 | · | · | · | · | – | ·
CC(=O)c1cccc(NC(=S)NCCc2ccc(Cl)cc2)c1 | – | ? | – | – | ? | –
O=C(/C=C/Sc1ccccc1)c1ccc(Cl)cc1 | – | – | – | – | – | –
O=C(/C=C/c1ccccc1)C1=C(O)C(=O)N(CCO)C1c1cccc([N+](=O)[O-])c1 (centres undefined) | – | – | – | – | 22µM | –
O=C(Cc1ccc(Cl)cc1)N1CCC2(CC1)NC(=O)N(c1ccc(F)cc1)N2 | · | · | · | · | 2.5µM | ·
Cc1ccc(C2(c3ccc(O)cc3)CCCCC2)cc1 | · | · | · | · | – | ·
Cc1ccc(C(Nc2ccccn2)c2ccc3cccnc3c2O)cc1 (centres undefined) | · | · | – | · | 17.8µM | ·
COc1ccc(CCNC(=S)Nc2ccc(C(C)C)cc2)cc1 | – | – | – | – | 40µM | –
CCN1CCN(Cc2c(O)ccc3c2O/C(=C\C=C\c2ccccc2)C3=O)CC1 | ? | – | ? | 100µM | – | –
O=c1oc2cc(O)ccc2cc1-c1nc2ccccc2o1 | ? | – | · | 63µM | ? | –
COc1ccc(Br)cc1C[N+]1(C)CCCCC1 | · | · | · | · | 15.8µM | ·
